Values joined by “and” are separate entries in the source; they are usually repeats but may differ in a detail not shown here. Identical values can stand only once. Compounds without any hit were thinned out: in the full panel of roughly 83,000, 20% have a hit.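 Results are percent growth after 48 hours of single-concentration exposure. 100 means growth as in untreated cells, lower positive values show inhibition; negative values down to -100 show cell death.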 Active and inactive are the calls of the source. Rule for the calls: active = growth percent below 10; inactive = the rest.
Tested on: RPMI-8226 leukemia
Experiment: NCI-60 one-dose screen, 48 h (100 = growth as untreated, 0 = no growth, -100 = all killed)
Settings: 10 µM unless noted

Row | SMILES | growth
1 | O=[N+]([O-])c1ccccc1/C=N\Nc1ccccc1 | 77.5% (inactive) and 95.6% (inactive)
2 | CCN(CC)CCNc1cc(-c2cccc(OC(F)(F)F)c2)nc2ccc(N3CCCC3)cc12 | -53.3% (active) and -33.8% (active) and 14.6% (inactive)
3 | CC(=O)Nc1cc(S(=O)(=O)O)cc2cc(S(=O)(=O)O)c(N=Nc3ccccc3)c(O)c12 | 104% (inactive) and 96.3% (inactive)
4 | CC(C)CNC(=O)c1ccccc1C(=O)NC1(C(=O)NCC(C)C)CCCC1 | 105% (inactive)
5 | COc1cc2nc(N3CCN(C(=O)C4COc5ccccc5O4)CC3)nc(N)c2cc1OC (centres undefined) | 100% (inactive) and 86.9% (inactive) and 102% (inactive)
6 | O=C(Cc1cccc2ccccc12)N/N=C/c1ccc2c(c1)CCC2 | 75.1% (inactive)
7 | CC1=C(/C=C/C(C)=C/C=C/C(C)=C/C(=O)O)C(C)(C)CCC1 | 31.4% (inactive) and 4.62% (active) and 31.1% (inactive)
8 | O=C(Nc1ccc(Br)cc1)c1cc(Br)ccc1O | 16.9% (inactive) and -8.2% (active)
9 | Cc1cc(-c2ccc(NS(=O)(=O)c3ccccc3)c(C)c2)ccc1NS(=O)(=O)c1ccccc1 | 53.7% (inactive) and 66.1% (inactive)
10 | O=C(CCl)c1ccc2c(c1)Nc1ccccc1S2 | 63.4% (inactive) and 52.1% (inactive)
11 | CC1CCCc2sc3nc(NNC(=O)c4cnccn4)n(-c4ccccc4)c(=O)c3c21 (centres undefined) | 24.4% (inactive) and 11.4% (inactive)
12 | Cc1cc(O)c(C(C)C)cc1N | 84.3% (inactive) and 92.6% (inactive)
13 | COc1ccc2cc3[n+](cc2c1OC)CCc1cc2c(cc1-3)OCO2 | 60.4% (inactive) and 43.8% (inactive)
14 | COc1c(/C(C)=N/N=c2sc(C(C)=O)nn2-c2ccc(Cl)cc2)c(Oc2ccccc2)c(OC)c2occc12 | 107% (inactive) and 96.3% (inactive)
15 | OC(COc1cccc2ccccc12)CN1CCN(c2ccc(Cl)cc2)CC1 (centres undefined) | 68.2% (inactive)
16 | CNc1ccc2nc3ccc(=[N+](C)C)cc-3sc2c1 | 21.3% (inactive) and 8.61% (active)
17 | CC1=NN(c2ccccc2)C(=O)C1C(=O)c1ccccc1 (centres undefined) | 91.9% (inactive)

Row | SMILES | growth
18 | OCCN1CCN(CCO)CC1 | 100% (inactive) and 95.5% (inactive)
19 | CC1=CCC2CC1C2(C)C (centres undefined) | 137% (inactive) and 120% (inactive)
20 | COc1cc(/C=N/Nc2nc3c([nH]2)c(=O)n(C)c(=O)n3C)ccc1O | 98.3% (inactive) and 103% (inactive)
21 | S=C(S)N1CCCC1 | 93% (inactive) and 91.3% (inactive)
22 | CC(=O)Oc1cc(C(=O)O)cc(OC(C)=O)c1OC(C)=O | 96.7% (inactive) and 102% (inactive)
23 | CCN(CC)C(=O)c1cccnc1 | 105% (inactive)
24 | O=C(Nc1cccc(Cl)c1)c1cc2ccccc2cc1O | -19.4% (active) and -4.12% (active)
25 | Cn1c(SSc2ccc(-c3cccnc3)n2C)ccc1-c1cccnc1 | 96.5% (inactive) and 92.1% (inactive)
26 | CN1CCN(CCC=C2c3ccccc3Sc3ccc(S(=O)(=O)N(C)C)cc32)CC1 | 26.4% (inactive) and 23.4% (inactive)
27 | Oc1c(Cl)cc(Cl)cc1Sc1cc(Cl)cc(Cl)c1O | 11.8% (inactive) and -29% (active) and 41.3% (inactive)
28 | Cn1c(=O)n(-c2ccc(C(C)(C)C#N)cc2)c2c3cc(-c4cnc5ccccc5c4)ccc3ncc21 | 8.42% (active)
29 | O=C(N/N=C/c1ccccc1)N/N=C/c1ccccc1 | 104% (inactive) and 100% (inactive)
30 | COc1ccc(-c2cn[nH]c2-c2cc(OC)c(OC)c(OC)c2)cc1N | 29.4% (inactive) and 23.7% (inactive)
31 | C1CCCCNCCC1 | 99.5% (inactive)
32 | COc1ccccc1C(C)=O | 90.6% (inactive) and 100% (inactive)
33 | NS(=O)(=O)c1cc2c(cc1Cl)NC(C(Cl)Cl)NS2(=O)=O (centres undefined) | 96.7% (inactive) and 100% (inactive)
34 | O=C(Oc1cccc(OC(=O)c2ccccc2)c1)c1ccccc1 | 69.9% (inactive) and 104% (inactive)
